# Source: PubChem BioAssay
# Results filed as inconclusive are left out. Calls of active or inactive are those of the source. Unless noted, no cut-off is given here; in the data, nearly all actives have AC50 up to about 26 µM.
# Assays:
# [1] = viability loss in pontine glioma line – cell-based, SU-DIPG-XVII, MIPE5.0, CellTiter-Glo, qHTS, dose response (AID 1347060); settings: CellTiter-Glo ATP luminescence;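 for AC50: cells exposed to compound for 48 hours before viability readout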
# [2] = JHH-DIPG-1 glioma cell viability, MIPE5.0 library, CellTiter-Glo luminescence, qHTS (AID 1347067); settings: JHH-DIPG-1 glioma viability, CellTiter-Glo ATP luminescence;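 note: cells exposed to compound for 48 hours before readout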
# [3] = growth inhibition of DIPG cells – cell-based, MIPE5.0 library, qHTS (AID 1347068; cut-off not given, nearly all actives have IC50 up to about 30 µM); settings: SU-DIPG-XXV viability
# [4] = viability loss with induced miR-34 in A549 – imaging, A549 dox-inducible miR-34, nuclei and caspase counts, primary screen (AID 1347080;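 active = compounds whose cell count with miR-34 switched on is under 0.7 times the count with it off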); settings: A549 miR-34 inducible, Hoechst nuclei count, 48 h
# [5] = compounds altering HSF1 focus formation in cells – imaging, Selleck Cancer Library (AID 1347162; in the data active = plate-normalised HSF1 focus index below about 0.46); settings: human cells, HSF1 nuclear foci imaging, at 10 µM; SSMD: measured here: HSF1 foci SSMD mean; cell count: measured here: cell number; plate-normalised HSF1 focus index: stronger effect = lower value
# [6] = MELAS cybrid and Rieske KO viability enhancers – cell-based, MELAS cybrids, Rieske KO mouse fibroblasts, CellTiter-Glo, primary screen (AID 1508586;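 active = mean z-score across replicates of 1.96 or higher in either the MELAS or the Rieske mutant cell line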;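 note: z relative to plate mean and SD of compound and empty wells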); settings: low glucose
# [7] = growth inhibition, single agent or in combination, cell-based, chromothripsis tumors, cisplatin or BGB combos (AID 1671449; in the data active = inhibition above about 80%;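 note: cells exposed for 96 hours; 0% = vehicle DMSO and 100% = killing by high DMSO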); settings: LFS_MB_P medulloblastoma cells
# [8] = growth inhibition, single agent and combos, cell-based, chromothripsis tumors, cisplatin or BGB combos (AID 1671450; in the data active = inhibition above about 80%;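 note: cells exposed to compound for four days; 0% = vehicle DMSO and 100% = cell killing by high DMSO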); settings: HDN33 neuroblastoma cells, stronger effect = higher value
# [9] = growth inhibition, single agents and combos, ICB984, cell-based, cisplatin or BGB combos, synergistic combos for chromothripsis tumors (AID 1671451; call rule not given here;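 note: cells exposed for 96 hours before readout; 0% = vehicle DMSO and 100% = killing by high DMSO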); settings: ICB984 medulloblastoma cells, drug combinations, stronger effect = higher value
# [10] = growth inhibition, single agents and combos, LFS_MB_1R, cell-based, cisplatin or BGB combos, synergistic combos for chromothripsis tumors (AID 1671452; in the data active = inhibition above about 80%;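 note: cells exposed for 96 hours before readout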); settings: LFS_MB_1R medulloblastoma cells, stronger effect = higher value
# [11] = growth inhibition, single agents and combos, HTB85, cell-based, BGB or cisplatin IC20 combos, synergistic combos for chromothripsis tumors (AID 1671453; in the data active = inhibition above about 80%;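 note: cells exposed for 96 hours before readout; 0% = vehicle DMSO and 100% = high DMSO killing control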); settings: HTB85 osteosarcoma cells, drug combinations, stronger effect = higher value
# [12] = growth inhibition, single agents and combos, CRL2098, cell-based, BGB or cisplatin IC20 combos, synergistic combos for chromothripsis tumors (AID 1671454; in the data active = inhibition above about 80%;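 note: cells exposed for 96 h before readout; 0% = vehicle DMSO and 100% = killing by high DMSO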); settings: CRL2098 osteosarcoma cells, drug combinations, stronger effect = higher value
# [13] = growth inhibition, single agents and combos, HD-MB03, cell-based, BGB or cisplatin IC20 combos, synergistic combos for chromothripsis tumors (AID 1671455; in the data active = inhibition above about 83%;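 note: 0% = vehicle DMSO and 100% = high DMSO as cytotoxic control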); settings: HD-MB03 medulloblastoma cells, stronger effect = higher value
# [14] = growth inhibition, single agents and combos, UWB1.289, cell-based, BGB or cisplatin combos, synergistic combos for chromothripsis tumors (AID 1671456; in the data active = inhibition above about 80%;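 note: cells exposed to compound for four days; 0% = vehicle DMSO and 100% = killing by high DMSO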); settings: UWB1.289 ovarian carcinoma cells, stronger effect = higher value
# [15] = growth inhibition, single agents and combos, LFS_MB_2R, cell-based, cisplatin combos, synergistic combos for chromothripsis tumors (AID 1671457; in the data active = inhibition above about 80%;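 note: cells exposed to compound for four days before readout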); settings: LFS_MB_2R medulloblastoma cells, stronger effect = higher value
# [16] = growth inhibition, MDA-MB-436, cell-based, BGB or cisplatin combos, synergistic combos for chromothripsis tumors (AID 1671458; call rule not given here;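 note: cells exposed for 96 hours; 0% = vehicle DMSO and 100% = killing by high DMSO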); settings: MDA-MB-436 breast carcinoma growth inhibition, drug combinations, stronger effect = higher value
# [17] = UWB1.289_BRCA1 ovarian cancer growth, cell-based, BGB or cisplatin combinations (AID 1671459; in the data active = inhibition above about 80%); settings: UWB1.289 BRCA1 ovarian carcinoma, drug combinations, stronger effect = higher value
# [18] = drug combination toxicity in non-malignant astrocytes – cell-based, BGB or cisplatin IC20 combos, cytotoxicity control for chromothriptic childhood tumor combination screen (AID 1671460; in the data active = inhibition above about 80%;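 note: cells exposed to compounds for 96 hours before viability readout; 0% = vehicle and 100% = killing control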); settings: Human astrocytes, viability inhibition, drug combinations, at 0.5 µM, stronger effect = higher value
# [19] = BT084 cell growth, single and combined drugs, ICGC_MB145, cisplatin and BGB IC40 combos (AID 1671461; in the data active = inhibition above about 80%;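 note: cells exposed to drugs for 96 hours; 0% = vehicle DMSO and 100% = high DMSO full killing control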); settings: BT084 medulloblastoma cells, drug combinations, stronger effect = higher value
# [20] = RCMB18 cell growth, single agent and combined, cisplatin and BGB IC40 combos (AID 1671462; in the data active = inhibition above about 80%;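 note: cells exposed to compound for four days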); settings: RCMB18 medulloblastoma cells, stronger effect = higher value
# [21] = CRL1545 cell growth, single agent and combined, cisplatin and BGB IC20 combos (AID 1671464; in the data active = inhibition above about 80%;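 note: cells exposed to compound for 96 hours before readout; 0% = vehicle DMSO and 100% = high DMSO killing control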); settings: CRL1545 osteosarcoma cells, stronger effect = higher value
# [22] = measured here: combination with BGB IC40, at 0.05 µM
# [23] = measured here: with BGB IC20 combination, at 0.5 µM
# [24] = measured here: with cisplatin IC20 combination, at 0.5 µM
# [25] = measured here: combination with cisplatin, at 0.5 µM
# [26] = measured here: combination with cisplatin, at 5 µM
structure (smiles),measurement,setting,value
NC(=O)c1cc(F)cc2c1C(=O)N(C1CCN(C3CCC(F)(F)CC3)CC1)C2,outcome,[1],inactive
same,outcome,[2],inactive
same,outcome,[3],inactive
CC(=O)C1CCC2C3CCC4=CC(=O)CCC4(C)C3CCC12C (stereo not drawn),outcome,[1],inactive
same,outcome,[2],inactive
same,outcome,[3],inactive
COc1ccc(Cl)c(Nc2ncnc3cc(OCC4CCN(C)CC4)c(OC)cc23)c1,AC50,[1],3.72 µM (active)
same,AC50,[2],20.9 µM (active)
same,outcome,[3],inactive
CNC(=O)c1cc(Oc2ccc3nc(N[C@@H]4CCCC[C@H]4O)sc3c2)ccn1,outcome,[1],inactive
same,outcome,[3],inactive
C=C1CCC[C@]2(C)C=C3OC(=O)C(C)=C3C[C@@H]12,outcome,[1],inactive
same,outcome,[2],inactive
same,outcome,[3],inactive
Nc1nc(OCc2cc(Br)cs2)c2[nH]cnc2n1,outcome,[1],inactive
same,outcome,[3],inactive
same,fold change,"[4]; stronger effect = lower value, cell number ratio, induced over uninduced",0.799 (inactive)
same,fold change,[4]; measured here: relative caspase fold change +Dox/-Dox,0.415
same,cell count,"[4]; measured here: total cells with miR-34 induction, stronger effect = lower value",7150
same,cell count,[4]; measured here: total cells without miR-34 induction,8940
same,SSMD,[5],3.47
same,cell count,[5],6820
same,plate-normalised HSF1 focus index,[5],1.21 (inactive)
same,z-score,"[6]; MELAS cybrid survival, CellTiter-Glo 48 h, stronger effect = higher value",-0.686 (inactive)
same,z-score,"[6]; Rieske KO mouse fibroblast survival, CellTiter-Glo 72 h",-2.22
same,inhibition,"[7]; at 0.5 µM, stronger effect = higher value",-8.6% (inactive)
same,inhibition,"[7]; measured here: combination with BGB IC20, at 0.005 µM",6.06%
same,inhibition,"[7]; measured here: combination with BGB IC40, at 0.005 µM",-17.9%
same,inhibition,[7]; [22],-7.49%
same,inhibition,"[7]; measured here: combination with cisplatin, at 0.5 µM, stronger effect = higher value",-32.7%
same,inhibition,"[7]; measured here: combination with cisplatin, at 5 µM, stronger effect = higher value",3.43%
same,inhibition,"[8]; BGB combo, at 5 µM",-14.7%
same,inhibition,[8]; at 0.5 µM,-12.4% (inactive)
same,inhibition,"[8]; cisplatin combo, at 5 µM",-19.8%
same,inhibition,[8]; [23],-15.1%
same,inhibition,[8]; [24],-16.6%
same,inhibition,"[8]; single agent, at 5 µM",-22.4%
same,inhibition,"[9]; BGB IC20 combo, at 0.005 µM",-4.27%
same,inhibition,"[9]; BGB IC40 combo, at 0.005 µM",-37.5%
same,inhibition,"[9]; BGB IC40 combo, at 0.05 µM",-11.8%
same,inhibition,[9]; at 0.5 µM,-22.3% (inactive)
same,inhibition,"[9]; cisplatin combo, at 0.05 µM",-16.3%
same,inhibition,"[9]; cisplatin combo, at 0.5 µM",-26.5%
same,inhibition,"[9]; cisplatin combo, at 5 µM",-13.8%
same,inhibition,"[9]; measured here: 5 uM single agent, at 5 µM",4.33%
same,inhibition,[10]; at 0.5 µM,-20.5% (inactive)
same,inhibition,[10]; [22],-27%
same,inhibition,[10]; [25],-33.3%
same,inhibition,[10]; [26],-35.3%
same,inhibition,[11]; at 0.5 µM,-18.8% (inactive)
same,inhibition,"[11]; measured here: with BGB IC20, at 0.5 µM",-10.7%
same,inhibition,"[11]; measured here: with BGB IC20, at 5 µM",-21.3%
same,inhibition,"[11]; measured here: with cisplatin IC20, at 0.5 µM",-23.3%
same,inhibition,"[11]; measured here: with cisplatin IC20, at 5 µM",-10.7%
same,inhibition,"[11]; single agent, at 5 µM",-17.4%
same,inhibition,[12]; at 0.5 µM,-32.8% (inactive)
same,inhibition,"[12]; measured here: combination with BGB at IC20, at 0.5 µM",-25.4%
same,inhibition,"[12]; measured here: combination with cisplatin at IC20, at 0.5 µM",-22.4%
same,inhibition,[13]; at 0.5 µM,-4.96% (inactive)
same,inhibition,"[13]; measured here: combo with BGB at IC20, at 0.5 µM",-7.38%
same,inhibition,"[13]; measured here: combo with cisplatin at IC20, at 0.5 µM",-2.87%
same,inhibition,[14]; at 0.5 µM,7.84% (inactive)
same,inhibition,"[14]; measured here: inhibition with BGB combination, at 0.05 µM",-1.57%
same,inhibition,"[14]; measured here: inhibition with cisplatin combination, at 0.05 µM",-17.8%
same,inhibition,[15]; at 0.5 µM,18.8% (inactive)
same,inhibition,[15]; [25],-4.84%
same,inhibition,[15]; [26],6.55%
same,inhibition,[16]; at 0.5 µM,-3.23% (inactive)
same,inhibition,"[16]; measured here: BGB combination, at 0.5 µM",4.51%
same,inhibition,"[16]; measured here: BGB combination, at 5 µM",3.71%
same,inhibition,"[16]; measured here: cisplatin combination, at 0.5 µM",-3.58%
same,inhibition,"[16]; measured here: cisplatin combination, at 5 µM",5.35%
same,inhibition,"[17]; BGB combination, concentration series, at 5 µM",-10.7%
same,inhibition,[17]; at 0.5 µM,-6.34% (inactive)
same,inhibition,"[17]; cisplatin combination, concentration series, at 5 µM",8.18%
same,inhibition,[18],-4.57% (inactive)
same,inhibition,[18]; measured here: combo with BGB IC20,2.71%
same,inhibition,[18]; measured here: combo with cisplatin IC20,-8.58%
same,inhibition,[19]; at 0.5 µM,-0.821% (inactive)
same,inhibition,"[19]; cisplatin combination, at 0.5 µM",-10.5%
same,inhibition,"[19]; cisplatin combination, at 5 µM",2.83%
same,inhibition,"[19]; measured here: BGB IC40 combination 0.05 uM, at 0.05 µM",-9.82%
same,inhibition,"[19]; single agent, at 5 µM",4.08%
same,inhibition,[20]; at 0.5 µM,-7.44% (inactive)
same,inhibition,"[20]; cisplatin combo, at 5 µM",-2.67%
same,inhibition,"[20]; measured here: BGB IC40 combination, at 0.05 µM",1.72%
same,inhibition,[20]; [25],-25.9%
same,inhibition,"[20]; single agent, at 5 µM",-0.712%
same,inhibition,[21]; at 0.5 µM,-8.12% (inactive)
same,inhibition,[21]; [23],-32.5%
same,inhibition,[21]; [24],4.06%
same,inhibition,"[21]; single agent, at 0.05 µM",5.05%
same,inhibition,"[21]; single agent, at 5 µM",-19.6%
CCS(=O)(=O)N1CCC(C(C)n2c(C)c(C(=O)NCc3c(OC)cc(C)[nH]c3=O)c3ccccc32)CC1 (stereo not drawn),outcome,[1],inactive
same,outcome,[2],inactive
same,outcome,[3],inactive
CN1C(=O)N(c2cc(Cl)cc(Cl)c2)C(=O)[C@]12CN(Cc1cc(C(=O)O)cs1)C[C@H]2c1ccc(C#N)cc1,outcome,[1],inactive
same,outcome,[3],inactive
